Screening data deposited in PubChem BioAssay by National Center for Advancing Translational Sciences (NCATS).
Pf growth 48h – P. falciparum growth inhibition at 48 hours (one generation) | 5.9% of 310,000 active | Potency, µM (highest dose often 28.7 µM), actives largely listed as inhibitors | P. falciparum luciferase growth in erythrocytes, 48 h
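Compounds are pin-transferred into medium, infected erythrocytes (2% hematocrit, 0.1% parasitemia final) are added, and plates sit one parasite generation at 37 C in 5% CO2. Detection reagent is then added and luminescence measured.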
CHX counter – affects cycloheximide protein synthesis inhibition readout, counter-screen | cell reporter, cycloheximide protein synthesis inhibition counterscreen | 12% of 300,000 active | max response, %; in the data active means max response mostly above about 13%, no sharp cut-off; inactive means mostly below about 14%; further: read at 38.3 µM for the half of the compounds with a filed dose
Pf growth 96h – P. falciparum growth inhibition at 96 hour, primary screen for plastid delayed-death inhibitors | P. falciparum luciferase reporter growth, 96 h | Potency, µM (series often up to 28.7 µM), actives largely listed as inhibitors | 6.9% of 320,000 active
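Cell-based qHTS: luciferase-tagged P. falciparum in erythrocytes (2% hematocrit, 0.05% parasitemia final) incubated with compounds for 96 hours, 37 C, 5% CO2; luciferase detection reagent then added and luminescence measured.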
Shiga toxin inh – Shiga toxin inhibition | Vero cells, Shiga toxin protein synthesis inhibition reporter | inhibition, % at 38.7 µM | 9.2% of 290,000 active; in the data active means inhibition mostly above about 28%, no sharp cut-off; inactive means mostly below about 43%
HCMV inh – blocks human cytomegalovirus replication; HFF cells, HCMV-luciferase reporter, 72 h; stronger effect = lower value; AID 1259415; 4.5% of 410,000 active; activity change, negative = inhibition, % at 57.5 µM; in the data active means activity change below about -60%; inconclusive means no clear call, values can overlap the other calls; inactive means above about -39%
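After 16 h attachment at 37C, HFF cells received test compound and HCMV-luciferase (1 PFU/cell); reporter luminescence read 72 h later, data normalized against buffer-only and known inhibitor Salinomycin.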
Of the large screens only hits and unclear results are named; the others gave an inactive call; ! = not confirmed by another sample. Rows were chosen to be rich in hits. Some 20% of all compounds tested hit in one or more screens of this group. Unless noted, the call rests on the fitted dose curve; in most records, active means well fitted inhibition curve with a large enough effect; inconclusive means small, poorly fitted or top-dose-only effect, or another doubt; inactive means no such curve, though single readings can be large or run the other way.

C/C(CC(=O)Nc1ccc(Br)cc1)=N\NC(=O)Cc1csc(N)n1	CHX counter 29.2
Cc1ccc(NC2=NC(c3ccc(C)cc3)n3c(nc(C)cc3=O)N2)cc1 (stereo unspecified)	Pf growth 48h inconclusive, Pf growth 96h 12µM
Cc1ccc(C(=O)NCC(=O)N2CCCCCC2)cc1	CHX counter 50, Shiga toxin inh 46
CCCCn1c(-c2ccc(Br)cc2F)nc2c1c(=O)[nH]c(=O)n2CC(C)C	Pf growth 48h 10.4µM, Pf growth 96h inconclusive
Cc1cc(C)c2c(n1)sc1c(=O)n(CC(=O)c3ccccc3)cnc12	none
COc1cccc(N2CCN(c3ccc(S(=O)(=O)N4CCN(C)CC4)cc3[N+](=O)[O-])CC2)c1	none (no result: Pf growth 48h, CHX counter, Pf growth 96h, Shiga toxin inh)
S=C(NCc1ccc(Cl)cc1)Nc1ccc(Cl)cc1Cl	Pf growth 96h inconclusive
CC1=NN(C(N)=S)C(=O)C1N=Nc1ccccc1C(=O)O (stereo unspecified)	none (no result: Shiga toxin inh)
CC(=O)Oc1cccc(/C=C2\C=C(c3ccc(C)cc3)OC2=O)c1	CHX counter 17
O=C(Nc1ccon1)c1cc2c(s1)CCCC2	CHX counter 35.1, Shiga toxin inh 63.7
Cc1ccc(Oc2ccc(Cl)cc2NC(=O)c2ccc(F)cc2F)cc1	Pf growth 48h 5.22µM, Pf growth 96h 10.4µM
CCOC(=O)c1c(C)[nH]c(C)c1S(=O)(=O)NCC(=O)Nc1cccc(SC)c1	none (no result: Pf growth 48h, CHX counter, Pf growth 96h, Shiga toxin inh)
COc1ccc(S[C@]2(c3nc(C)no3)CC(=O)N(P(=O)(OC)OC)[C@@H]2c2ccc(OC)cc2)cc1	none (no result: Pf growth 48h, CHX counter, Pf growth 96h, Shiga toxin inh)
S=C(NCCc1ccc(Cl)cc1)Nc1ccc(Cl)cc1Cl	Pf growth 48h inconclusive, CHX counter 13
C=CCOC(=O)C1=C(C)NC(=O)NC1c1cc(Cl)cc(Cl)c1OC (stereo unspecified)	Pf growth 96h inconclusive
Cn1nnnc1Sc1ncnc2scc(-c3ccc(-c4ccccc4)cc3)c12	HCMV inh -97.2 (no result: Pf growth 48h, CHX counter, Pf growth 96h, Shiga toxin inh)
Fc1ccc(-c2nnsc2Sc2ccccn2)cc1	CHX counter 34, Shiga toxin inh 67
CCc1ccc2c(c1)NC(c1cccnc1)=NC(c1ccc(C(C)(C)C)cc1)=N2	none (no result: Pf growth 48h, CHX counter, Pf growth 96h, Shiga toxin inh)
Cc1cccc(N2CCN(C3=NC(=O)/C(=C\c4cn[nH]c4-c4ccccc4)S3)CC2)c1	Pf growth 48h 5.22µM, Pf growth 96h 11.7µM
CC(=O)c1ccc(NC(=O)COC(=O)c2ccccc2N=Nc2ccc(N(C)C)cc2)cc1	Pf growth 48h inconclusive, CHX counter 49.5, Pf growth 96h inconclusive, Shiga toxin inh 99.2, HCMV inh inconclusive
C=CC[n+]1c(-c2ccc(C)cc2)csc1Nc1c(C)n(C)n(-c2ccccc2)c1=O	HCMV inh inconclusive
O=C(Nc1ccc(CN2CCCCC2)cc1)c1cccc(Br)c1	Pf growth 48h inconclusive, CHX counter 21, Pf growth 96h inconclusive, Shiga toxin inh 42
CCSc1nnc(NC(=O)CSc2nnc(-c3c[nH]c4ccccc34)n2CC)s1	Pf growth 48h inconclusive, Pf growth 96h inconclusive
CSc1ncc(Cl)c(C(=O)Nc2ccccc2Cl)n1	none
O=C(NCc1ccc(F)cc1)C1CC(=O)N(C2CCCC2)C1 (stereo unspecified)	none (no result: CHX counter, Shiga toxin inh)
CCOC(=O)Cc1csc(NC(=O)/C=C/c2ccc(OC)cc2)n1	CHX counter 37, Shiga toxin inh 115
Cc1noc(/C=C/N(C)C)c1S(=O)(=O)N1CCN(c2ccccc2)CC1	HCMV inh -86 (no result: Pf growth 48h)
Cc1ccc(-c2csc3nnc(SCC(=O)Nc4cccc(C)n4)n23)cc1	none
Cc1csc(NC(=O)CSc2nnc(-c3ccc(S(=O)(=O)N4CCCC4)cc3)o2)n1	Pf growth 48h 5.86µM (no result: Pf growth 96h)
Cc1cc(S(=O)(=O)N2CCCOC2CNC(=O)C(=O)NCc2ccco2)ccc1F (stereo unspecified)	none
CCOC(=O)C1CCN(C(=O)CNC(=O)c2nn(-c3ccc(OC)c(OC)c3)c(=O)c3ccccc23)CC1	Pf growth 48h inconclusive, CHX counter 21
CO[C@H]1[C@@H](OC(N)=O)[C@H](O)[C@@H](Oc2ccc3c(O)c(NC(=O)c4ccc(O)c(CC=C(C)C)c4)c(=O)oc3c2C)OC1(C)C	none (no result: CHX counter, Shiga toxin inh, HCMV inh)
O=c1[nH]c2cc3c(cc2cc1CN(CC1CCCO1)S(=O)(=O)c1ccc(Cl)cc1)OCCO3 (stereo unspecified)	CHX counter 67, Pf growth 96h 12µM, Shiga toxin inh 183
COc1cccc(C(=O)NC2CC3CCCC(C2)N3CC(=O)Nc2ccccc2)c1 (stereo unspecified)	Pf growth 48h 5.2µM, Pf growth 96h inconclusive
Cc1ccc(C(C)C)c(OCC(=O)NC(=S)Nc2ccccc2N2CCOCC2)c1	none
COC(=O)c1sc2nc(-c3ccccc3)nc(N3CCN(C)CC3)c2c1C	Pf growth 48h 3.7µM (no result: Pf growth 96h)
COc1ccc(C2CCc3cc4c(cc3C2=NO)OCO4)cc1OC (stereo unspecified)	none (no result: Pf growth 48h, CHX counter, Pf growth 96h, Shiga toxin inh)
CCN(CC)c1ccc(NC(=O)c2cc3c(=O)n4cccc(C)c4nc3n2C)c(C)c1	none (no result: Pf growth 48h, CHX counter, Pf growth 96h, Shiga toxin inh)
CCOC(=O)Cc1c(C)nc2c(-c3ccccc3)cnn2c1C	CHX counter 36.0
CCc1cc(-c2n[nH]c(C)c2-c2nc3ccccc3n2C)c(O)c(CN2CCN(C)CC2)c1O	Pf growth 48h 11.7µM
COC(=O)c1cc(Nc2cc(C)c3c(O)cccc3n2)cc(C(=O)OC)c1	Pf growth 48h 9.3µM, CHX counter 16, Pf growth 96h inconclusive, HCMV inh inconclusive
O=C(Nc1ccc(SC(F)F)cc1)c1ccccc1F	CHX counter 45.1, Shiga toxin inh 92.4
Cc1ccccc1/[N+]([O-])=C/c1cccs1	none
CN1CCSc2ccc(C(=O)Nc3cccc(F)c3)cc21	CHX counter 55, Shiga toxin inh 53
Cc1ccc(OCC(=O)N2CCc3ccccc32)cc1	CHX counter 76.4, Shiga toxin inh 84.0
Cc1cc(Nc2cccc(Cl)c2)c2ccccc2n1	Pf growth 48h inconclusive, HCMV inh inconclusive
O=C(O)CN1C(=O)/C(=C/c2ccc(SCc3ccccc3)o2)SC1=S	none
Cc1cc(C)nc(N/N=C/c2ccccc2OCC(=O)O)n1	none
CCn1c(COc2cccc(OC)c2)nnc1SCC(=O)Nc1ccccc1C(=O)OC	Pf growth 48h inconclusive (no result: Pf growth 96h)
O=C(Nc1cccc(Cl)c1)Nn1cnnc1	none
CCn1c(N2CCN(S(=O)(=O)c3ccc(OC)cc3)CC2)nc2ccccc21	Pf growth 48h inconclusive, Pf growth 96h 12µM
CN(C)CCNC(=O)c1onc(CSc2ccc(F)c(F)c2)c1C(=O)NCCN(C)C	Pf growth 48h 8.3µM, Pf growth 96h 6.6µM
CCOC(=O)c1c(C)[nH]c(C(=O)OCC(=O)Nc2cc(C)c(Cl)cc2OC)c1C	none (no result: Pf growth 48h)
